Consider four molecules from PubChem BioAssay.

A short description of assay [1]: optical density shifts of acrAB sulA E. coli – strain DRC41, OD650, 48 h, E. coli filamentation inducer project, primary screen (AID 1152).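 Also: E. coli MC1000 strain DRC41 lacking acrAB efflux pump and sulA.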 Particulars: higher = more signal, called active from +8 up or from −8 down.
Assay [2] can be described thus: probe aLefty1 binding on compound microarray – biochemical, small-molecule microarray, 635/667 nm fluorescence, primary screen (AID 1153).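 Also: score merges spot fluorescence with signal-to-noise ratio from the scanned slide images.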 As to conditions: higher = more signal.
A short description of assay [3]: plasmodial surface anion channel blockers, osmotic lysis – cell-based, P. falciparum Indochina, OD700, 1 h, primary screen (AID 1154). Particulars: P. falciparum Indochina infected RBC osmotic lysis, higher = more signal, called active from +8 up or from −8 down.
Assay [4] in a line: plasmodial surface anion channel blockers, osmotic lysis – cell-based, P. falciparum Indochina, OD700, 2 h, primary screen (AID 1155).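 Also: lysis reports solute entry through the parasite surface anion channel PSAC.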 As to conditions: P. falciparum Indochina infected erythrocytes, higher = more signal, called active from +8 up or from −8 down.
The nature of assay [5]: changes in parasitized red cell lysis, either direction – P. falciparum Indochina, OD700, 3 h, PSAC antagonist project, primary screen (AID 1156). Particulars: P. falciparum-infected erythrocytes, osmotic lysis, higher = more signal, called active from +8 up or from −8 down.
Assay [6] in a line: plasmodial surface anion channel blockers, osmotic lysis – cell-based, P. falciparum Indochina, OD700, 18 h, primary screen (AID 1157). Particulars: P. falciparum Indochina infected erythrocytes, osmotic lysis OD700, 18 h; higher = more signal, called active from +8 up or from −8 down.
A short description of assay [7]: S6 kinase pathway phospho-S6 level changes – cell-based, A549, cytoblot, luminescence, serum-stimulated, primary screen (AID 1158).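 Also: serum-stimulated A549 lung adenocarcinoma cells; signal is phosphorylated S6 detected by cytoblot immunostaining with HRP secondary.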 Particulars: 5 h, higher = more signal.
Assay [8] deals with NADPH oxidase 2 (Homo sapiens) (UniProt P04839). Description: compounds shifting NOX2 Amplex Red fluorescence – cell-based, HEK293-NOX2, PMA-stimulated, NOX inhibitor project, primary screen (AID 1159). Also: test concentration not given here. Particulars: 45 min, higher = more signal, called active from +8 up or from −8 down.
NADPH oxidase 2 (Homo sapiens), sequence (P04839 whole entry, looked up): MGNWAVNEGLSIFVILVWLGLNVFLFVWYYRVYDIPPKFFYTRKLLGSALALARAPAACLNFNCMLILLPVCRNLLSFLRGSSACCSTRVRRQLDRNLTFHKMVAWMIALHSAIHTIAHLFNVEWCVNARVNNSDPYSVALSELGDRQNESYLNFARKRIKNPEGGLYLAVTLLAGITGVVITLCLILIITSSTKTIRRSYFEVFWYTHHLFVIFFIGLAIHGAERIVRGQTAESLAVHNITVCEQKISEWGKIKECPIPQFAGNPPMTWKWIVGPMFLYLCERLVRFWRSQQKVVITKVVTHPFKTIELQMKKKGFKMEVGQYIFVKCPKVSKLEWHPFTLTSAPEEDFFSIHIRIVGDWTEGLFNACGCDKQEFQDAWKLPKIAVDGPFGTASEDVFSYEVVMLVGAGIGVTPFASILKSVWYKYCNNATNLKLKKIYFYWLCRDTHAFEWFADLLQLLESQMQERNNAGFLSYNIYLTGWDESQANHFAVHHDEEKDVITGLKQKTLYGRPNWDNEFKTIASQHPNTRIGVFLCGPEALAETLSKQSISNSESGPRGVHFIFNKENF
Assay [9] deals with NADPH oxidase 4 (Homo sapiens) (UniProt Q9NPH5). Description: compounds shifting NOX4 Amplex Red fluorescence – cell-based, HEK293-NOX4, tetracycline-induced, NOX inhibitor project, primary screen (AID 1160). As to conditions: HEK293-NOX4, Amplex Red H2O2 fluorescence, 45 min; higher = more signal, called active from +8 up or from −8 down.
NADPH oxidase 4 (Homo sapiens), sequence (Q9NPH5 whole entry, looked up): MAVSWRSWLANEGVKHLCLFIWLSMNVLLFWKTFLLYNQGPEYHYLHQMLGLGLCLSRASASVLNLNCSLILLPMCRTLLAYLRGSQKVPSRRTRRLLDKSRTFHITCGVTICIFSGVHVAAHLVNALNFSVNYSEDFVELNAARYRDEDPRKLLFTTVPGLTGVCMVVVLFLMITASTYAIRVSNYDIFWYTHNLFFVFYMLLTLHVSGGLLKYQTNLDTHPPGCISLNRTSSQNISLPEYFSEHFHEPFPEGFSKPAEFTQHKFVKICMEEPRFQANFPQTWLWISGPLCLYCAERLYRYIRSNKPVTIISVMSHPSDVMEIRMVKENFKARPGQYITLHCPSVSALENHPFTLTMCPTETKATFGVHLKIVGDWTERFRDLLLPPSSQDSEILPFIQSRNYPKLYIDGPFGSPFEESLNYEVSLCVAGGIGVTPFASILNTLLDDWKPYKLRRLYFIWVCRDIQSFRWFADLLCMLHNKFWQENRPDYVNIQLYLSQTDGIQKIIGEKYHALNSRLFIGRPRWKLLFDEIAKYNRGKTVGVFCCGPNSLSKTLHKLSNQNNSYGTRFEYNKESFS
The target of assay [10] is NADPH oxidase 5 (Homo sapiens) (UniProt Q96PH1). Description: compounds shifting NOX5 Amplex Red fluorescence – cell-based, HEK293-NOX5, NOX inhibitor project, primary screen (AID 1161). As to conditions: HEK293-NOX5, ionomycin, 45 min, higher = more signal.
NADPH oxidase 5 (Homo sapiens), sequence (Q96PH1 whole entry, looked up): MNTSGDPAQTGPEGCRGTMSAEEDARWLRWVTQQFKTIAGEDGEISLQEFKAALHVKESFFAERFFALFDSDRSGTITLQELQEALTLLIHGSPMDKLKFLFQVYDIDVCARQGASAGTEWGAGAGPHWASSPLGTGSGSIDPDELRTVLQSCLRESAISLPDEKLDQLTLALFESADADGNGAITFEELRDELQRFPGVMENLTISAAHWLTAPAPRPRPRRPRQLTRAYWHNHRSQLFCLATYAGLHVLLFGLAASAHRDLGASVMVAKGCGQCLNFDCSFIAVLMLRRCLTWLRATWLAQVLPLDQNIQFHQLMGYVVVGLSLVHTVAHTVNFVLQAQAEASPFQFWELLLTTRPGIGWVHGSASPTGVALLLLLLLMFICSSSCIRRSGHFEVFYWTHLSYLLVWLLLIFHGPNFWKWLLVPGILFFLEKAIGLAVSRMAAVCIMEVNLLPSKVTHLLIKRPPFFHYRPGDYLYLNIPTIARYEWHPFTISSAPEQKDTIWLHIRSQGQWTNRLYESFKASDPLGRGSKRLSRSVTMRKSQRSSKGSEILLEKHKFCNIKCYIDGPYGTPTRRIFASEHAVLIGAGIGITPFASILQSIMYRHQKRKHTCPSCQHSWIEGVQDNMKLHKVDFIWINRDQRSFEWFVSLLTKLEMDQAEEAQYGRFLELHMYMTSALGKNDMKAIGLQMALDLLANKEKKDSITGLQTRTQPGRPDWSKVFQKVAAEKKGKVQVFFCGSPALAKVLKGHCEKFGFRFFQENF
Assay [11] in a line: compound effects on lung adenocarcinoma cell viability – A549, calcein-AM fluorescence, 48 h, basal, profiling panel (AID 1162). Also: test concentration not given here. Particulars: higher = more signal.
Assay [12] is described as follows: compound effects on differentiated 3T3-L1 adipocyte viability – cell-based, 3T3-L1 adipocytes, calcein-AM fluorescence, 48 h, basal, profiling panel (AID 1163). Also: test concentration not given here. As to conditions: 3T3-L1 adipocytes viability, higher = more signal.
The nature of assay [13]: compound effects on hepatocellular carcinoma cell viability – HepG2, calcein-AM fluorescence, 48 h, basal, profiling panel (AID 1164). Also: test concentration not given here. As to conditions: higher = more signal.
Assay [14] can be described thus: compound effects on multiple myeloma cell viability – MM1S, calcein-AM fluorescence, 48 h, basal, profiling panel (AID 1165).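 Also: viability of MM1S multiple myeloma cells under basal unstimulated conditions; test concentration not given here.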 Particulars: higher = more signal.
The nature of assay [15]: calcein-AM signal in unstimulated myeloma cells – cell-based, calcein-AM fluorescence, 48 h, PK04 Diversity Set, profiling panel (AID 1166).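 Also: cells grown under basal conditions without added stimulus; test concentration not given here.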 As to conditions: RPMI8226 myeloma viability, higher = more signal.
Assay [16] can be described thus: JC-1 mitochondrial signal, unstimulated HepG2 cells – cell-based, JC-1 fluorescence, 24 h, 100 nL compound, profiling panel (AID 1167). Also: test concentration not given here. As to conditions: HepG2 mitochondrial potential, higher = more signal.
Assay [17] is described as follows: JC-1 mitochondrial signal, unstimulated adipocytes – cell-based, JC-1 fluorescence, 3T3-L1 adipocytes, 24 h, 100 nL compound, profiling panel (AID 1168). Also: test concentration not given here. As to conditions: JC-1 mitochondrial fluorescence, higher = more signal, called active from +8 up or from −8 down.
Assay [18] is described as follows: JC-1 mitochondrial signal, unstimulated myeloma cells – cell-based, JC-1 fluorescence, RPMI8226, 24 h, 100 nL compound, profiling panel (AID 1169). Also: test concentration not given here. As to conditions: JC-1 mitochondrial potential fluorescence, higher = more signal.
Assay [19] can be described thus: JC-1 mitochondrial signal, unstimulated MM1S myeloma – cell-based, JC-1 fluorescence, 24 h, 100 nL compound, profiling panel (AID 1170). Also: test concentration not given here. Particulars: MM1S mitochondrial potential, higher = more signal.
A short description of assay [20]: resazurin metabolic signal in A549 cells – cell-based, resazurin fluorescence, 24 h, PK04 Diversity Set, profiling panel (AID 1171). Also: test concentration not given here. Particulars: A549 viability, higher = more signal, called active from +8 up or from −8 down. For orientation: The colour change of resazurin is a common sign of viable cells or microbes.

Activity calls are given as the source filed them.

`C=CCC(OC(C)=O)[C@@H]1[C@@H](N(Cc2ccc(-c3ccccc3)cc2)C(=O)c2cccc3ccccc23)c2cc(OCCCO)ccc2N1C(=O)c1ccc(-c2ccccc2)cc1` (stereo not given in full): the z-score is 0.82 (inactive) in [1]; 0.353 (inactive) in assay [3]; 1.06 (inactive) in assay [4]; -0.291 (inactive) in assay [5]; 0.358 (inactive) in assay [6]; 0.121 in [7]. The z-score is 0.299 (inactive) in assay [8]; -0.394 (inactive) in assay [9]; -4.31 in [10]; 0.143 in [11]; 0.286 in assay [12]; 0.391 in assay [13]. The z-score in assay [14] was 0.139; in assay [15], -0.094; in assay [16], 3.13; in assay [17], 0.266 (inactive); in [18], -0.745; in [19], -0.00624. The z-score in [20] is 0.126 (inactive). Moreover, in [2], the composite z-score was 0.46.
For the molecule `CCCCCCc1nc(-c2ccc(OC)nc2)cc2c1[Si](C(C)C)(C(C)C)O[C@H]2c1ccccc1`, the z-score was -1.03 (inactive) in [1]; 0.614 (inactive) in [3]; 0.139 (inactive) in assay [4]; 0.245 (inactive) in assay [5]; -0.353 (inactive) in [6]; -0.168 in assay [7]. For the same molecule, the z-score in [8] was 0.0155 (inactive); in assay [9] it was -0.95 (inactive); in assay [10], -1.64; in assay [11], -0.33; in [12] it was -0.261; in assay [13], -1.1. Also, the z-score in [14] is -0.26; in assay [15] it was -1.12; in assay [16], -1.14; in assay [17] it was -1.3 (inactive); in [18], -0.198; in [19], -0.281. In addition, the z-score in assay [20] is 0.98 (inactive). This molecule also registered a composite z-score in [2] of -0.0559.
Take `COc1cc(C(O)C2C=CC3C(=O)NC(=O)C3N2Nc2ccccn2)cc(OC)c1OC` (stereo not given): the z-score in assay [1] is -1.57 (inactive); in assay [3], 0.0115 (inactive); in [4] it was 0.297 (inactive); in [5], -0.928 (inactive); in assay [6] it was 0.409 (inactive); in assay [7], -1.21. Moreover, the z-score in [8] is -1.42 (inactive); in assay [9] it was -3.26 (inactive); in assay [10], -2.9; in assay [11], -0.928; in assay [12] it was -0.66; in assay [13], -1.31. Further, the z-score in [14] was -0.494; in [15], 0.611; in [16], -1.2; in [17], -0.524 (inactive); in assay [18], -0.0982; in assay [19] it was -0.0424. For the same molecule, in assay [20], the z-score was -0.706 (inactive). This molecule also yielded a composite z-score in [2] of 0.19.
`COCCOC(=O)N1C(=O)[C@@]2(c3ccccc31)[C@H](C(=O)N1CCc3cc(OC)c(OC)cc3C1)[C@H]1C(=O)O[C@H](c3ccccc3)[C@H](c3ccccc3)N1[C@@H]2c1ccc(OCCO)cc1`: the z-score in assay [1] is 1.12 (inactive); in assay [3], 5.69 (inactive); in assay [4], 1.85 (inactive); in assay [5] it was 0.757 (inactive); in [6], 0.983 (inactive); in [7], 0.0824. The z-score in assay [8] was 0.238 (inactive); in assay [9], 0.974 (inactive); in assay [10] it was 1.19; in assay [11], 1.23; in assay [12], 1.48; in [13], 0.852. Also, the z-score was -1.1 in [14]; 0.494 in assay [15]; 0.384 in [16]; 0.139 (inactive) in assay [17]; -0.618 in assay [18]; -0.483 in assay [19]. The z-score in [20] was 0.779 (inactive). The molecule further came in with a composite z-score in [2] of 0.18.
